Bioassay records deposited in PubChem BioAssay by several laboratories.
Rows were chosen to be rich in hits. Some 28% of all compounds tested hit in one or more screens of this group.
PLK1 PBD inh: blocks phosphopeptide binding to human Plk1 polo box domain; Plk1 PBD phosphopeptide binding, fluorescence polarization; 0.13% of 97,000 active; P53350; inhibition, %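 (tested at about 20 µM)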; in the data active = inhibition above about 34%, passing the limit was not always enough
CYP2C9 activ: CYP2C9 (human) activation | AID 1024 | activation factor at 5 µM | P11712 | recombinant CYP2C9, luciferin-H conversion, luminescence; hits give high values; factor 1 = untreated enzyme, 0 = blocked | 1.4% of 96,000 active;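 active = activation factor of 2 or more for CYP2C9 at a 5 µM dose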;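 also: 0 = sulfaphenazole-blocked wells and 1 = vehicle-only wells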
PLK1 inh: PLK1 (human) kinase inhibition. recombinant PLK1 kinase, TR-FRET peptide phosphorylation. inhibition, % at 10 µM. 0.53% of 97,000 active. AID 619;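 active = inhibition of 50% or more in the single-concentration screen; inactive = inhibition below 50%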;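 also: 0% = DMSO max control and 100% = H-89 dihydrochloride min control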
CYP2C19 inh: inhibitors of human CYP2C19. CYP2C19 Supersomes, luciferin-H EGE luminescence, 30 min. inhibition, % at 5 µM. 21% of 96,000 active. P33261;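 active = CYP2C19 inhibition above a set limit at 5 µM in the primary screen, cut at about 50% in these data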;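 also: plate controls were negative control wells for no effect and 2.5 mM tranylcypromine positive control for full effect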
Target sequence (P33261 whole entry, looked up): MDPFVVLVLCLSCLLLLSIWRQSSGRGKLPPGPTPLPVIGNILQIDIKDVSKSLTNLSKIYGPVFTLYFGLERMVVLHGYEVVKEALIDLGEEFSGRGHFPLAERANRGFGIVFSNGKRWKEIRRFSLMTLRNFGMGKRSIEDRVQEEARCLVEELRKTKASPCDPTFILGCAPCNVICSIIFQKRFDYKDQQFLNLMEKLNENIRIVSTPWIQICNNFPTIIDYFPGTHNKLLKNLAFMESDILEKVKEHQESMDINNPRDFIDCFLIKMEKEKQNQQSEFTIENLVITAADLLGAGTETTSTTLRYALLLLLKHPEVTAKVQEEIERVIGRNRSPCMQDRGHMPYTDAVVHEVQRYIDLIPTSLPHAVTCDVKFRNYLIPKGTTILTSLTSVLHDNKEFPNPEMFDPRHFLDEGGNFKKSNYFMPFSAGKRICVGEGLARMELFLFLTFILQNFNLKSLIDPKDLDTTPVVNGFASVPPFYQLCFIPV
CYP2C9 inh: inhibitors of human CYP2C9. CYP2C9 Supersomes, luciferin-H conversion, luminescence. inhibition, % at 5 µM. 20% of 96,000 active;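 active = blocking of liver enzyme CYP2C9 beyond about 50% at 5 µM, limit read from the data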
CYP2C19 activ: increases human CYP2C19 enzyme activity. AID 1025. activation factor at 5 µM. recombinant CYP2C19, luciferin-H EGE luminescence; hits give high values; 0 = fully inhibited enzyme, 1 = untreated enzyme. 96,000 tested, under 10 active. P33261;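 active = activation factor of at least 2 at 5 µM in the primary screen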;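 also: 0 = wells with 2.5 mM tranylcypromine and 1 = vehicle-only wells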
* = called active by the depositor; · = not tested or not shown.

SMILES	PLK1 PBD inh	CYP2C9 activ	PLK1 inh	CYP2C19 inh	CYP2C9 inh	CYP2C19 activ
Cc1nn(Cc2ccc(C(=O)Nc3nccs3)cc2)c(C)c1Cl	-7	0.9	-11	1	8	1
CC(C)(C(=O)c1ccccc1)/[N+]([O-])=C/c1ccccc1F	-12	·	-5	·	·	·
COc1ccccc1C(=O)NC(C)C(c1cccs1)N1CCOCC1 (stereo not given)	-2	0.8	-14	51*	24	0.5
CC(C)(C)OC(=O)N1CC2Cc3[nH]c(=O)ccc3C(C2)C1 (stereo not given)	-21	1	-8	18	-3	0.8
Nc1nonc1-c1nc2ccccc2n1CC(=O)NC1CCCC1	·	0.7	·	52*	33	0.5
Cc1ccc2c(c1)nnn2C1CCN(S(=O)(=O)c2cccc(S(=O)(=O)N(C)C)c2)CC1	-15	0.5	-2	86*	46	0.1
CCN(CCCNC(=O)c1[nH]c(C)c(C(C)=O)c1C)c1cccc(C)c1	-4	0.5	-8	53*	50	0.5
COc1ccccc1N1CCN(C(c2ccc(C)cc2)c2nnnn2C(C)C)CC1 (stereo not given)	-12	0.3	-4	74*	75*	0.3
CCc1ccccc1NC(=O)Cn1nnc(-c2cccnc2)n1	-21	0.9	-2	96*	15	0
CC1Oc2ccccc2N(Cc2ccccc2F)C1=O (stereo not given)	-3	0.3	-10	90*	67*	0.1
CC(C)C1N=C(c2ccc3c(c2)OCO3)CC(c2ccccc2O)N1 (stereo not given)	-18	0.4	5	54*	61*	0.5
COc1ccc(S(=O)(=O)N2CCN(S(=O)(=O)c3ccc(C(F)(F)F)cc3)CC2)cc1C	-5	1	-11	3	4	1
COc1ccc(C)cc1S(=O)(=O)N1CCC(C)CC1	-4	1.4	-12	32	-37	0.7
O=C(CCn1c(=O)sc2ccccc21)NCCN1CCOCC1	-18	·	0	·	·	·
Cc1ccn2c(-c3csc(NCc4ccco4)n3)c(C)nc2c1	·	0.8	·	25	19	0.7
Cc1cc(C)n(-c2nc3ccccc3c(=O)n2OCc2ccc(F)cc2)n1	-4	0.5	-4	99*	50*	0
Cc1sc2nc(SCC(=O)NCc3ccco3)n(Cc3ccccc3)c(=O)c2c1C	-8	0.4	-7	3	59*	1
CCC(=O)Nc1ccc(-c2nn3c(C)nnc3s2)cc1C	23	1	-6	13	0	0.9
Cc1ccc(-c2csc(N(Cc3ccccc3)C(=O)COc3ccccc3)n2)cc1	-2	0.7	-3	7	31	0.9
O=C(CN1CCN(c2ncccn2)CC1)Nc1ccccc1-n1cccc1	-9	0.2	-8	95*	79*	0.1
COCCn1c(SCC(=O)Nc2nnc(C)s2)nnc1-c1c[nH]c2ccccc12	-11	0.5	-8	19	51*	0.8
COc1cccc(-c2nnc(SCc3ccc(C#N)cc3)n2Cc2ccco2)c1	12	0.1	-4	91*	95*	0.1
O=C(c1c(Cl)cccc1Cl)N1CCN(c2ccccn2)CC1	-3	0.4	-20	37	63*	0.6
C=C(C)COc1ccc(-c2nc(N)ncc2Oc2ccc(OC)cc2)c(O)c1	2	0.8	-86	19	22	0.8
CCOc1ccc(/C(O)=C2/C(=O)C(=O)N(CCCn3ccnc3)C2c2cccs2)cc1Cl (stereo not given)	-5	0.3	-18	19	70*	0.8
SMILES	PLK1 PBD inh	CYP2C9 activ	PLK1 inh	CYP2C19 inh	CYP2C9 inh	CYP2C19 activ
N#CCC1c2ccccc2CCN1C(=O)Nc1ccc(Cl)cc1 (stereo not given)	12	0.7	-8	55*	34	0.5
N#CCn1c(C2CCCCC2)nc2ccccc2c1=O	·	0.3	·	70*	65*	0.3
Cc1cccc(CSC2=NCCN2C(=O)c2ccc(Br)o2)c1	-7	0.7	-3	73*	25	0.3
Cn1c(=O)c2cc(S(=O)(=O)NC(C(=O)Nc3cccnc3)c3ccccc3)ccc2n(C)c1=O (stereo not given)	11	0.5	-5	35	47	0.6
O=C(COC(=O)c1ccccc1Oc1ccccc1)NCc1ccco1	·	0.4	·	32	56*	0.7
Cc1ccc2nsnc2c1S(=O)(=O)N1CCN(Cc2ccc3c(c2)OCO3)CC1	21	0.3	-11	97*	73*	0
c1ccc(CSc2nnc(-c3cccs3)n2Cc2ccco2)cc1	-1	·	-3	·	·	·
CC(=O)c1cc(Cc2csc(C(C)=O)c2)cs1	-26	0.6	-12	62*	35	0.4
Cn1c(Cc2c[nH]c3ccccc23)n[nH]c1=S	-36	0.6	-13	67*	38	0.3
CCN(C(=O)COC(=O)c1ccc(OCc2c(C)noc2C)cc1)c1ccccc1	-21	0.7	-5	5	31	0.9
CCOC(=O)C1CCCN(S(=O)(=O)c2c(C)c(C)cc(C)c2C)C1 (stereo not given)	15	1.4	-10	87*	-35	0.1
CCOC(=O)c1c(C)nc2ccccc2c1C	-11	0.9	-4	37	5	0.6
Cc1ccc(-c2nnc(SCC(=O)N3CCCC3)o2)cc1	5	0.9	-14	12	9	0.9
COc1ccccc1CNC(=O)COC(=O)c1cc(-c2ccco2)nc2ccccc12	-29	0.5	-17	-18	52*	1.2
Cc1cc(C)nc(NS(=O)(=O)c2ccc(NC(=O)CCCN3C(=O)c4ccccc4C3=O)cc2)n1	·	0.7	·	28	33	0.7
O=C(NCCc1ccc(Cl)cc1)c1cnc2n(c1=O)CCS2	·	0.9	·	55*	13	0.5
O=C(CSc1cccc2cccnc12)N1CCCC1	·	1.3	·	22	-27	0.8
COC(=O)c1[nH]c2ccccc2c1NC(=O)CN1CCN(c2cccc(OC)c2)C(C)C1 (stereo not given)	1	0.6	-10	18	35	0.8
COc1ccc(-n2c(SCC(=O)Nc3cc(C)on3)nc3c(c2=O)SCC3)cc1	-13	·	-5	·	·	·
CCOc1ccc(C/C(N)=N/n2cnnc2)cc1	-14	1.1	-8	-7	-7	1.1
Cc1nn2c3c(cnc2c1-c1ccc(Cl)cc1)C(=O)CC(c1ccco1)C3 (stereo not given)	·	1.4	·	-20	-37	1.2
CCOC(=O)N1CCN(C(=O)CSc2nnc(-c3cccc(OC)c3)o2)CC1	-4	0.5	-13	40	54*	0.6
Cc1ccc(S(=O)(=O)N(C)Cc2nc(-c3ccncc3)no2)cc1	2	0.3	1	92*	69*	0.1
CC1=C(C#N)CCC(=O)N1Cc1c(C)cc(C)cc1C	-22	0.9	-9	47	6	0.5
O=C(CN(CCc1ccccc1)C(=O)Cn1nnc(-c2cccs2)n1)NCc1ccco1	0	0.2	-14	56*	81*	0.4
CC1(C)C(c2ccccc2)=NC(c2ccccc2)N1O (stereo not given)	9	1.1	-6	40	-10	0.6
